# Measured values reported in PubChem BioAssay (NCI).
# The panel holds about 83,000 compounds, 20% with a hit somewhere; the sample as a whole holds those more often.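 The test compound was applied at a single concentration to cells in 96-well plates for 48 hours, and percent growth was recorded.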 A number with no mark means an inactive call. Activity calls are given as the source filed them. The calls were made as follows: active = growth percent below 10; inactive = the rest.
# How the values were obtained:
# Assay in all cases: NCI-60 one-dose screen, 48 h (100 = growth as untreated, 0 = no growth, -100 = all killed)
# Details in all cases: 10 µM unless noted
# [1] = test system: NCI-H23 lung
# [2] = test system: NCI-H226 lung
# [3] = test system: NCI-H322M lung
# [4] = test system: HOP-62 NSCLC
# [5] = test system: NCI-H460 lung
# [6] = test system: A549/ATCC NSCLC
# [7] = test system: 786-0 renal
# [8] = test system: COLO 205 colon
# [9] = test system: DU-145 prostate
# [10] = test system: K-562 leukemia
# [11] = test system: MALME-3M melanoma
# [12] = test system: MDA-MB-231 breast
# [13] = test system: RXF 393 renal
# [14] = test system: SF-268 CNS
# [15] = test system: SF-295 CNS
# [16] = test system: SF-539 CNS
# [17] = test system: UACC-257 melanoma
# [18] = test system: M14 melanoma
SMILES,growth [1],growth [2],growth [3],growth [4],growth [5],growth [6],growth [7],growth [8],growth [9],growth [10],growth [11],growth [12],growth [13],growth [14],growth [15],growth [16],growth [17],growth [18]
N#Cc1c2ncccc2c2nnc3cc(Cl)c(Cl)cc3n12,88.6%,104%,100%,82.7%,100%,107%,108%,113%,89.2%,91%,79.6%,67%,116%,90.6%,105%,97.1%,95.3%,100%
O=C(OCC1CC2(Cl)C(Cl)=C(Cl)C1(Cl)C2(Cl)Cl)C1C(C(=O)OCC2CC3(Cl)C(Cl)=C(Cl)C2(Cl)C3(Cl)Cl)C2(Cl)C(Cl)=C(Cl)C1(Cl)C2(Cl)Cl (centres undefined),105%,99.2%,98.4%,108%,114%,103%,94%,99.7%,97.4%,94.7%,98.6%,109%,104%,100%,94.8%,97.9%,113%,98.5%
CC(O)CN(CC(C)O)N(CC(C)O)CC(C)O (centres undefined),108%,97.5%,107%,101%,106%,95.5%,99.5%,109%,111%,108%,108%,105%,105%,110%,101%,105%,90.5%,100%
C=CN(C)S(C)(=O)=O,32.2%,91.2%,39.5%,22.6%,17.8%,34.5%,39.5%,111%,18.5%,21.9%,28.3%,46.2%,-9.3% (active),36.5%,8.18% (active),4.91% (active),35.5%,28.8%
CCCCCCCCCC[N+](C)(C)N,104%,92.3%,97.7%,95.8%,111%,97.6%,81.9%,100%,111%,71.6%,95%,101%,81.8%,98.6%,98.4%,89.1%,94.7%,105%
O=C1C(Br)=CC2C1C1C3CCC3C2(Br)C12OCCO2 (centres undefined),65.8%,59.6%,54.5%,47.2%,22.6%,33.2%,42.8%,38.9%,19.7%,15.8%,46%,51.7%,18.4%,25.6%,31.4%,14.5%,54%,44.4%
C=CC1CN2CCC1CC2C(O)c1ccnc2ccc(OC)cc12 (centres undefined),98.3%,91.9%,94.4%,79.8%,98.5%,97.3%,92%,106%,127%,106%,95.6%,96.7%,97%,103%,91.6%,98.3%,106%,98.9%
N#Cc1c2cccnc2c2nnc3cc(Cl)c(Cl)cc3n12,-20.2% (active),79.6%,44.5%,26.1%,34.2%,83%,81.2%,85.8%,36.4%,5.64% (active),25.6%,2.64% (active),-3.12% (active),16.8%,80.8%,35.1%,73.1%,78.1%
O=C1CCNC1,111%,103%,96.5%,108%,109%,101%,96.1%,112%,103%,108%,108%,101%,105%,111%,108%,102%,95.8%,105%
CC(C)(CNC1CCCCC1)OC(=O)c1ccccc1,107%,97.8%,103%,102%,106%,108%,100%,104%,104%,94.1%,99.2%,110%,102%,107%,94.1%,108%,110%,102%
COC(=O)[C@H](Cc1cn(C)cn1)NC(=O)[C@H](Cc1c[nH]c2ccccc12)NC(=O)Nc1cc(C(F)(F)F)cc(C(F)(F)F)c1,-72.4% [100 µM] (active),-47.9% [100 µM] (active),-41.9% [100 µM] (active),-92% [100 µM] (active),-25.8% [100 µM] (active),-50.8% [100 µM] (active),-83.8% [100 µM] (active),-77.1% [100 µM] (active),-88.1% [100 µM] (active),-59.3% [100 µM] (active),-70.2% [100 µM] (active),-92.4% [100 µM] (active),-81.2% [100 µM] (active),-79.9% [100 µM] (active),–,-69.1% [100 µM] (active),-67.6% [100 µM] (active),-83.8% [100 µM] (active)
CC(=O)O.[In],103%,101%,97.6%,106%,111%,99.6%,101%,112%,113%,96.7%,109%,116%,106%,103%,–,110%,94.3%,105%
COc1cc(/C(=C2/O[C@@H]([C@H]3COC(C)(C)O3)[C@H]3OC(C)(C)O[C@@H]23)c2ccc3c(c2)OCO3)cc(OC)c1OC,54%,102%,85.3%,63.5%,57.3%,-14% (active),-6.92% (active),108%,60.2%,40.8%,29.1%,21.9%,–,72%,76.1%,25.2%,58.8%,93.7%
C[C@]12CC[C@H]3[C@@H](CC[C@H]4C[C@@H](O)CC[C@@]43C)[C@@H]1CC(=O)C2,99.9%,100%,106%,96.8%,103%,100%,107%,101%,107%,94.1%,163%,112%,118%,97.9%,–,92.7%,104%,108%
CC(=O)CC(=O)OC/C=C(/C)CCC=C(C)C,103%,101%,118%,107%,109%,105%,104%,109%,111%,108%,121%,109%,98%,106%,–,97%,106%,101%
COc1cc(-c2nc(/C=C3/C(=O)Nc4ccccc43)c3ccccn23)cc(OC)c1OC,47.7%,82.5%,113%,87.4%,66.4%,77%,71.9%,75.1%,–,52.2%,74.4%,40.7%,76.2%,47%,92%,83.6%,70.8%,77.6%
O=C1C(Cl)=C(SC2=NCCN2)C(=O)c2ccccc21,2.92% (active),91.7%,99.5%,98.8%,70%,95.2%,99.2%,111%,–,65%,-50.3% (active),56.3%,121%,62.1%,106%,105%,36.9%,4.35% (active)
